Screening results: PubChem, Johns Hopkins Ion Channel Center
Compounds with a hit are over-represented: about 1.6% of the library has one in this group of screens.
KCNQ2 block: KCNQ2 (rat) channel inhibition | CHO-K1 KCNQ2, FluxOR thallium flux, 20 min; hits give low values | 1.1% of 310,000 active | O88943 | B-score at 10 µM;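 active = fluorescence ratio B-score at most minus 3 library SDs, with starting brightness B-score within 2 library SDs, cut at about -5.5 in these data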
Target sequence (O88943 whole entry, looked up): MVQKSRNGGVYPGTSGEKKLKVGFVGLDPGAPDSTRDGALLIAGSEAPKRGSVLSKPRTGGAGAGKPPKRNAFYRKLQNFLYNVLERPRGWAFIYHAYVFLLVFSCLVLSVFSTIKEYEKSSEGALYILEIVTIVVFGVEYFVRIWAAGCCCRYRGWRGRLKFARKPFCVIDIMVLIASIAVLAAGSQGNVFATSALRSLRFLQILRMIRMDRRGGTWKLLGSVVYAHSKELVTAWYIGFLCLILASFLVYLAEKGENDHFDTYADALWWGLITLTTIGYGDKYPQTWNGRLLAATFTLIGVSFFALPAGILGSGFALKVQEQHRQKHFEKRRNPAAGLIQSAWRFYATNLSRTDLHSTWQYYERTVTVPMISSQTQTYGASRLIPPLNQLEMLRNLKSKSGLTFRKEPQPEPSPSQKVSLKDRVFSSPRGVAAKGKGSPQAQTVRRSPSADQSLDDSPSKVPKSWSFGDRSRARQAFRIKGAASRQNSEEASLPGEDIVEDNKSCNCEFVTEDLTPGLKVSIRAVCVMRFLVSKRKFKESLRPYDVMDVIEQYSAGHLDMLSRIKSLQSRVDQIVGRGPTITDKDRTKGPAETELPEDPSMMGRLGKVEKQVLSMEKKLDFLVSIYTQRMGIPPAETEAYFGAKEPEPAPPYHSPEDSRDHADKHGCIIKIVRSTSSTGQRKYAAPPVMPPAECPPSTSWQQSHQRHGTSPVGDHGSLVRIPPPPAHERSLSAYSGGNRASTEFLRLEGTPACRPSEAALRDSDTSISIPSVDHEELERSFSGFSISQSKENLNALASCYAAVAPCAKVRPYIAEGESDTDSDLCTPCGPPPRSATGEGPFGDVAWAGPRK
KCNQ2 enhance: KCNQ2 (rat) channel potentiation; AID 2239; CHO-K1 KCNQ2, FluxOR thallium flux fluorescence; hits give high values; 0.54% of 310,000 active; B-score at 10 µM;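 active = fluorescence ratio B-score at least 3 SD of library B-scores, with initial fluorescence B-score within 3 of them, cut at about 5.3 in these data; same plate scores as AID 2156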;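 note: B-score of peak minus minimum over baseline fluorescence ratio after K+ and Tl+ stimulus; positive B-score means potentiation of KCNQ2 with more thallium influx and brighter signal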
KCNQ2 inh conf: confirmation of rat KCNQ2 potassium channel inhibitors | shares compounds with KCNQ2 block | KCNQ2-expressing cells, thallium flux, inhibition; hits give low values | activity change, negative = inhibition, % at 10 µM | 57% of 1,000 active;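 note: 0% = vehicle wells and values are ratio percent relative to vehicle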
KCNQ1 spec: KCNQ2 inhibitor that also affects human KCNQ1 channel; shares compounds with KCNQ2 block; activity change, negative = inhibition, % at 10 µM; KCNQ1-expressing cells, FluxOR thallium flux fluorescence; hits give low values; AID 493026; 15% of 1,000 active;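 active = activity change at least 3 SD of negative controls below their mean in both duplicate wells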;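 note: CHO cells stably transfected with KCNQ1 and depolarized by potassium stimulus; peak minus minimum fluorescence over baseline after thallium addition; 0% = vehicle negative control and -100% = blank without thallium stimulus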
CHO parental ctr: counter-screen for KCNQ2 inhibitors: effect in parental CHO cells; shares compounds with KCNQ2 block; thallium flux counter-screen; hits give low values; activity change, % at 10 µM; 14% of 1,000 active; AID 493029;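 note: 0% = vehicle negative controls with stimulus buffer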
KCNQ2 patch conf: confirmation of rat KCNQ2 potassium channel inhibitors. calls only at 10 µM. AID 588531. 49% of 550 active. shares compounds with KCNQ2 block. KCNQ2-expressing cells, automated patch clamp current
Active calls of the source: *; i = inactive; . = no result given; + = active, no number. Unless noted, the rule behind the calls is not given here.

SMILES	KCNQ2 block	KCNQ2 enhance	KCNQ2 inh conf	KCNQ1 spec	CHO parental ctr	others
Cc1nn(C(C)C(=O)NCc2ccccc2Cl)c(=O)c2c1sc1ccccc12 (stereo not given)	-7.8*	-7.8	-32%*	i	i	KCNQ2 patch conf=+
CC(C)(C)NC(=O)CSc1nc2[nH]ncc2c(=O)[nH]1	i	.	.	.	.
COc1ccc(C(=O)N/N=C2\CCc3ccccc32)cc1OC	i	0.19	.	.	.
Cc1ccc(/C(O)=C2/C(=O)C(=O)N(CC(=O)O)C2c2ccc([N+](=O)[O-])cc2)cc1 (stereo not given)	i	0.44	.	.	.
COc1ccccc1N(C)S(=O)(=O)c1ccc(C(=O)N2CCCC(C(F)(F)F)C2)cc1 (stereo not given)	i	.	.	.	.
Cc1ccc2nc3c(cc2c1)c(NC(=O)C(C)(C)C)nn3CC(C)C	i	1.5	.	.	.
CCN(CC)c1ccc(NC(=O)c2ccco2)c(C)c1	i	2.9	.	.	.
COc1cc(-c2nnc(SCc3c(F)cccc3Cl)o2)cc(OC)c1OC	i	.	.	.	.
Cn1c(CNc2ccc(Cl)cc2)nnc1SCc1ccccc1	i	.	.	.	.
CCOc1cc(CNc2cccc3ccccc23)cc(Br)c1OCC(=O)NC(C)(C)C	-6.8*	-6.8	i	i	i
COc1ccc(NC(=O)C2CCCO2)c(OC)c1 (stereo not given)	i	.	.	.	.
C=C(C)CN1CCN(S(=O)(=O)c2ccc(C)c(N(C)S(=O)(=O)c3ccc(C)cc3)c2C)CC1	-8.5*	-8.5	-32%*	-32%*	-25%*	KCNQ2 patch conf=i
N#Cc1ccccc1NC(=O)CSc1cn[nH]n1	i	0.29	.	.	.
c1ccc(Nc2nc(NCc3ccco3)c3ccccc3n2)cc1	i	.	.	.	.
Cn1c2ccccc2c(=O)c2cc(C#CC3(O)CCCCC3)ccc21	i	1.1	.	.	.
Cn1cnnc1SCCC(=O)Nc1ccccc1	-8.3*	-8.3	i	i	i
Cc1ccc(NC(=O)c2cc(C)nc3ccccc23)c(Br)c1	-6.7*	-6.7	i	i	i
CC(C)OC(=O)c1c(-c2ccc(C(C)C)cc2)csc1NC(=O)C1CCCO1 (stereo not given)	-7.2*	-7.2	-32%*	i	i	KCNQ2 patch conf=i
OCCCn1c(C2CCCN2c2nc(-c3ccc(F)cc3)cs2)nc2cc(Cl)c(Cl)cc21 (stereo not given)	i	0.26	.	.	.
Cc1ccc(NC(=O)c2cc(-c3ccccc3)nn2-c2ccccc2)c(Br)c1	i	.	.	.	.
COc1ccccc1-c1cc(C(F)(F)F)nc(N2CCCCC2)n1	-9.7*	-9.7	i	i	i
Cc1ccc(C(=O)NC(=S)N(C)Cc2ccccc2)cc1	i	3.1	.	.	.
Cc1ccc(C(=O)c2ccc(C)cc2)cc1	i	.	.	.	.
CCn1c(SCC(=O)NC2CCCc3ccccc32)nnc1-c1cccs1 (stereo not given)	i	.	.	.	.
CC(C)(C)C1CCC(=NNC(=O)c2ccco2)CC1 (stereo not given)	i	.	.	.	.
SMILES	KCNQ2 block	KCNQ2 enhance	KCNQ2 inh conf	KCNQ1 spec	CHO parental ctr	others
Cc1cc(C)c(C(=O)COC(=O)C2CCN(c3ccc(C(F)(F)F)cn3)CC2)cc1C	-10*	-10	i	i	i
O=C(Cc1ccccc1)Nc1ccc(SC(F)F)cc1	i	0.72	.	.	.
COc1ccc(NC(=S)N2CCC(C(O)(c3ccccc3)c3ccccc3)CC2)cc1	i	6.7*	.	.	.
CC1CCN(C(=O)COc2ncnc3ccccc23)CC1	i	0.45	.	.	.
CCCCN(CC)C(=O)c1ccc(-c2ccccc2)cc1	-6.8*	-6.8	-26%*	i	i	KCNQ2 patch conf=i
CCCCCCCC(=O)N/N=C/c1ccc(Br)cc1	i	0.99	.	.	.
CN(C)c1ccc(-c2sc(Nc3ccccc3)n[n+]2-c2ccc(F)cc2)cc1	i	.	.	.	.
C=C1SC(Nc2c(C)cc(C)cc2C)=NC12CCCCC2	-7.6*	-7.6	-28%*	i	i	KCNQ2 patch conf=i
Cn1cccc1/C=C1\CC(C(C)(C)C)C/C(=C\c2cccn2C)C1=O (stereo not given)	-11*	-11	-72%*	-74%*	-68%*	KCNQ2 patch conf=i
Clc1ccccc1C(c1ccccc1)(c1ccccc1)n1ccnc1	-7.6*	-7.6	-36%*	-30%*	-24%*	KCNQ2 patch conf=i
COc1ccc(NC(=O)CSc2nnc(-c3ccoc3C)n2CCc2ccccc2)cc1	i	.	.	.	.
CCn1c(=O)c(C(=O)NCc2ccccc2)c(O)c2ccccc21	i	.	.	.	.
COc1ccccc1C(=O)Nn1c(C2CCC2)nc2ccccc2c1=O	i	.	.	.	.
COc1cccc(CN2CC(C(=O)NCCc3ccc(C)s3)CCC2=O)c1 (stereo not given)	i	.	.	.	.
Brc1cccc(CNc2nc3ccccc3n2CCN2CCOCC2)c1	-8.4*	-8.4	i	i	i
CCOC(=O)c1c(S(=O)(=O)NCC2CCN(CCc3cccs3)CC2)c(C)n(C)c1C	i	.	.	.	.
Cc1cc(C(=O)CCC(=O)NCC2COc3ccccc3O2)c(C)s1 (stereo not given)	i	.	.	.	.
Cc1cc(C)c(OCC(=O)N2CC=C(c3ccccc3)CC2)c(C)c1	-6.9*	-6.9	-29%*	i	i	KCNQ2 patch conf=i
COc1ccccc1CNC(=O)C1CCN(Cc2nc(-c3cccc(Cl)c3)oc2C)CC1	-7.8*	-7.8	i	i	i
Cc1nn(CCCC(=O)NCCCN2CCN(C)CC2)c(=O)c2c1sc1ccccc12	i	0.97	.	.	.
CC1CCC(NC(=O)CCNC(=O)c2ccccc2)CC1 (stereo not given)	i	.	.	.	.
Cc1ccccc1-n1nnnc1SC(C)C(=O)NC1CCCc2ccccc21 (stereo not given)	-8.8*	-8.8	-37%*	-38%*	-31%*	KCNQ2 patch conf=+
COc1ccc(Cl)cc1NC(=O)C(C)N(C)Cc1cccc(Cl)c1Cl (stereo not given)	-7.3*	-7.3	i	i	i
Cc1nn(C)cc1C(C)NCc1c(C(=O)N2CCCCCCC2)nc2ccc(Cl)cn12 (stereo not given)	i	1	.	.	.
O=[N+]([O-])c1ccc(N2CCN(CC3CCCCC3)CC2)cc1	i	.	.	.	.
O=C(NC1CCCCC1)N(Cc1ccccc1)Cc1ccco1	-8.1*	-8.1	i	i	i
COc1ccccc1C(=O)NCC(c1cccs1)N1CCc2ccccc21 (stereo not given)	-7.2*	-7.2	i	i	i
Cc1sc(N2CCN(S(=O)(=O)c3ccc4c(c3)NC(=O)CO4)CC2)nc1-c1ccccc1	i	.	.	.	.
Cc1ccc(C(=O)N/C(=C\c2ccc(-c3ccc(Cl)cc3)o2)C(=O)NCCCN(C)C)cc1	-7.2*	-7.2	-18%*	i	i
O=C(CCC(=O)OCC(F)(F)C(F)F)Nc1ccccc1F	i	1.7	.	.	.
